These results are taken from PubChem BioAssay (NCI).

A short description of this assay: NCI Yeast Anticancer Drug Screen. Data for the rad50 strain (AID 155).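 Also: 0% = growth of vehicle-only cultures of the same strain.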 As to conditions: S. cerevisiae rad50 strain growth inhibition, stronger effect = higher value. The procedure: Growth inhibition of yeast strains with defined genetic alterations is measured as a screen for potential anti-cancer activity. Selected strains with alterations in DNA damage repair or cell cycle control were exposed to compounds and growth inhibition was measured relative to vehicle treated controls. The strain used in this assay is rad50

The mark [1] stands for this setting: at 5.0 µM (retest, dose inferred, filed as 0.5).
Where [2] appears, read: at 50.0 µM (retest, dose inferred, filed as 5.0).

Compounds without any hit were thinned out: in the full panel of roughly 79,000, 15% have a hit. A number with no mark means an inactive call. Activity calls are given as the source filed them. Rule as the data show it: active = growth inhibition above about 70%; inactive = the rest.

Take `CCC(=O)c1cc(C(=O)C(=S)SC)cc(C(=O)C(=S)SC)c1`: the growth inhibition (at 1.2 µM) is 1%; the growth inhibition (at 3.7 µM) is 43%; the growth inhibition under setting [1] was 30%; the growth inhibition (at 11.0 µM) is 96% (active); the growth inhibition (at 33.0 µM) was 97% (active); the growth inhibition under setting [2] is 96% (active). In addition, the growth inhibition (at 50.0 µM) was 85.4% (active) and the growth inhibition (at 100.0 µM) is 89% (active).

For the molecule `Brc1ccccc1-c1ncc(-c2ccccc2)o1`, the growth inhibition was -1% (at 1.2 µM); -2% (at 3.7 µM); 42% under setting [1]; 24% (at 11.0 µM); 66% (at 33.0 µM); 81% (active) under setting [2]. The growth inhibition (at 50.0 µM) was 72.2% (active) and the growth inhibition (at 100.0 µM) was 70% (active).

Regarding `Cc1ccccc1N=Cc1cc(Cl)ccc1O`, the growth inhibition (at 1.2 µM) is -5%; the growth inhibition (at 3.7 µM) was -1%; the growth inhibition under setting [1] is -74%; the growth inhibition (at 11.0 µM) was 10%; the growth inhibition (at 33.0 µM) is 44%; the growth inhibition under setting [2] is 66%. Further, the growth inhibition is 51.3% (at 50.0 µM) and 98% (active) (at 100.0 µM).

For the molecule `COC(=O)CC1CCc2c(ccc3ccccc23)C1(C)C(=O)OC` (stereo not given), the growth inhibition reads like this: (at 1.2 µM) 1%; (at 3.7 µM) 2%; under setting [1], -5%; (at 11.0 µM) 10%; (at 33.0 µM) 15%; under setting [2], 21%. For the same molecule, the growth inhibition by setting is: (at 50.0 µM) 15.3%; (at 100.0 µM) 37%.

`N#CC(=Nc1ccccc1F)Nc1ccccc1F`: the growth inhibition was 0% (at 1.2 µM); 2% (at 3.7 µM); -6% under setting [1]; -1% (at 11.0 µM); 5% (at 33.0 µM); -1% under setting [2]. Further, the growth inhibition (at 50.0 µM) is -2.35% and the growth inhibition (at 100.0 µM) was 5%.
